Bioassay records: PubChem, National Center for Advancing Translational Sciences (NCATS)
G9a inh = blocks human histone lysine methyltransferase G9a. Q96KQ7. G9a H3K9 monomethylation, AlphaScreen, 2 h. hit rate 8.8% among 350,000. Potency, µM (doses to about 102 µM), without a hit: top-dose activity, negative = inhibition, actives largely listed as inhibitors; also: % is scaled to controls: 0 for no effect and ±100 for the full control effect; nearly all actives have a fitted effect of over 75% in size
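Compounds were preincubated with 20 nM G9a for 15 min, after which biotinylated H3K9 peptide (500 nM) and SAM (20 uM) started a 2 h room-temperature reaction. Monomethylated product was quantified by antibody-based AlphaScreen chemiluminescence.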
GLS inh = blocks human kidney-isoform glutaminase activity; AID 624170; Potency, µM (series often up to 45.5 µM), for the others: at the highest dose activity change, negative = inhibition, hits mostly inhibitors; O94925; hit rate 0.21% among 410,000; GLS enzymatic activity, qHTS titration; also: % is scaled to controls: 0 for no effect and ±100 for the full control effect
Target sequence (O94925 whole entry, looked up, canonical isoform): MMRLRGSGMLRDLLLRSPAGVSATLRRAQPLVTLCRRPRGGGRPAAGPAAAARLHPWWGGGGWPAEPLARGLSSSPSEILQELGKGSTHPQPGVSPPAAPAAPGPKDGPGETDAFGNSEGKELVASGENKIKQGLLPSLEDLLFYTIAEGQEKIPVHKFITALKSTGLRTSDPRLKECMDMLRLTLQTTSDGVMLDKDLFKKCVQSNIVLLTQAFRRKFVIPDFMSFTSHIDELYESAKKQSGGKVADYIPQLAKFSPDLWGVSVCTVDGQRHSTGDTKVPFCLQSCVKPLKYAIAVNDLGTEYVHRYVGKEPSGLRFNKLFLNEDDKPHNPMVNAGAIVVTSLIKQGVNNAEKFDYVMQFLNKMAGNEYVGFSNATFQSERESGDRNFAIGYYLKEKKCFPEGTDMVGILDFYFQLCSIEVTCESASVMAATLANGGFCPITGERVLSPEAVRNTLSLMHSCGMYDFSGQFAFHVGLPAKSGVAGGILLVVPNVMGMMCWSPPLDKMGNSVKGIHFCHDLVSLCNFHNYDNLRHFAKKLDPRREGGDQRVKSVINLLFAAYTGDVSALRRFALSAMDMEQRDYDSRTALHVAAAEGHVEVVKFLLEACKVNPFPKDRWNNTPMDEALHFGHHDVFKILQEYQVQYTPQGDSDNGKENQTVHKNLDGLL
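Glutamate formation by hKGA was monitored fluorometrically using coupled glutamate oxidase, HRP and Amplex Red. Substrate was added as 1 mM L-glutamine solution; incubation was 30 min at RT after an initial read.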
L3MBTL1 block = L3MBTL1 (human) inhibition. Q9Y468. AlphaScreen L3MBTL1–H3K9me1 peptide binding. Potency, µM (series often up to 57.1 µM), without a hit: top-dose activity, negative = inhibition, usual class: inhibitors. hit rate 0.66% among 230,000; also: % is scaled to controls: 0 for no effect and ±100 for the full control effect; nearly all actives have a fitted effect of over 60% in size
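L3MBTL1 (50 nM) pre-complexed 30 min with biotinylated H3(1-15)K9me1 peptide (75 nM), then compounds added for 30 min at room temperature; AlphaScreen streptavidin donor/nickel chelate acceptor beads (10 ug/mL final) read after 30 min dark incubation.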
JMJD2A Tudor = JMJD2A Tudor domain (human) inhibition; O75164; AlphaScreen JMJD2A-Tudor / H3K4me3 peptide binding; Potency, µM (doses to about 114 µM), for the others: at the highest dose activity change, negative = inhibition, actives largely listed as inhibitors; hit rate 4.4% among 390,000; AID 504339; also: % is scaled to controls: 0 for no effect and ±100 for the full control effect; nearly all actives have a fitted effect of over 50% in size
HP1b chromo inh = HP1-beta chromodomain-methylated histone interaction inhibition; hit rate 0.56% among 390,000; AlphaScreen HP1-beta / biotin-H3K9me3 peptide binding; Potency, µM (series often up to 114 µM), without a hit: at the top dose activity change, negative = inhibition, actives largely listed as inhibitors; P83916; also: nearly all actives have a fitted effect of over 70% in size
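HP1-beta protein (50 nM final) preincubated 30 min at room temperature with biotinylated H3(1-18)K9me3 peptide (50 nM) in PBS pH 7.4, 0.01% Tween-20, then compound added for 30 min. AlphaScreen streptavidin donor/nickel chelate acceptor beads (10 ug/mL final), 30 min dark, luminescence read.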
BAZ2B block = inhibitors of human BAZ2B bromodomain. Q9UIF8. AlphaScreen BAZ2B-H3K14Ac peptide displacement. Potency, µM (top dose mostly 114 µM), without a hit: at the highest dose activity change, negative = inhibition, hits mostly inhibitors. hit rate 4.4% among 360,000; also: % is scaled to controls: 0 for no effect and ±100 for the full control effect; nearly all actives have a fitted effect of over 60% in size
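BAZ2B 50 nM plus b-H3(5-23)K14Ac 50 nM, PBS pH 7.4/0.01% Tween-20, 30 min RT; compound added (max 110 uM), 30 min RT; streptavidin donor/Ni-chelate acceptor beads 10 ug/mL final, 20 min dark; AlphaScreen read.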
* = called active by the depositor; ? = inconclusive; · = no result given; [ ] = remark or other dose. The list is not random: actives were taken first. Their share in the collection is about 10%. Calls follow the shape of the dose curve; as a rule, active = well fitted curve in the direction sought with a large enough effect; inconclusive = small, poorly fitted or top-dose-only effect, or another doubt; inactive = no such curve, though single readings can be large; an effect the other way counts as inactive or inconclusive. Potency is read from the fitted curve at half-maximal effect.

SMILES | G9a inh | GLS inh | L3MBTL1 block | JMJD2A Tudor | HP1b chromo inh | BAZ2B block
O=C(O)c1ccccc1-c1ccccc1C(=O)NNc1ccccc1 | 8.9µM* | 32% | 7% | -15% | 60% | -5%
Cc1ccc(CN2C(=O)N/C(=C\c3ccc(-c4ccc(C(=O)O)cc4C)o3)C2=O)cc1 | 40µM* | ? | ? | ? | -21% | 40µM*
Cc1occc(=O)c1O | ? | 16% | 3% | 25µM* | 23% | ?
Cc1cccn2c(=O)cc(CSc3nnc(NC(=O)C(C)C)s3)nc12 | 33%[59 µM] | 6% | · | -8% | 16%[57 µM] | 4%
O=C(c1ccccc1)c1ccc(OCC(O)CNCc2ccc(Cl)cc2)cc1 (stereo unspecified) | ? | -3% | · | 20µM* | ? | 56µM*
O=C(CSc1nc2ccccc2s1)NNC(=S)Nc1ccc(Br)cc1 | ? | -33% | -2% | -32% | 16% | 1%
CN1C(=S)N(c2cccnc2)C(=O)/C1=C\c1ccc(N(C)C)cc1 | ? | 14% | -18% | ? | -29% | 11µM*
O=C(NCc1cccs1)C1CCN(S(=O)(=O)c2cccs2)CC1 | 16%[59 µM] | 1% | -4% | 1% | 23% | -3%
COc1ccc(-c2nc3cccc(C)n3c2Nc2ccc(C)cc2)cc1 | · | · | · | 40µM* | -21% | ·
CCn1c(N2CCN(CC(=O)c3c(C)n(C)c4ccccc34)CC2)nc2c1c(=O)[nH]c(=O)n2C | ? | 6% | 3% | -22% | 27% | -6%
Fc1ccc(-c2nc3nc4ccccc4nc3n2Cc2ccco2)cc1 | -44% | 12% | 1% | -17% | 18% | -17%
Cc1cc(C)c[n+](CC(=O)c2ccc(C)c([N+](=O)[O-])c2)c1 | · | -3% | -1% | -5% | 38% | -7%
CN1CCN(c2ccc(S(=O)(=O)N3CCCCC3)cc2NC(=O)/C=C/c2ccc(OC(F)F)cc2)CC1 | 45µM* | -1% | -12% | -34% | -25% | -38%
COc1cc(C(CCN2CCOCC2)c2c(OC)cc(OC)c3c2OC(=O)CC3c2ccc(N(C)C)cc2)cc(OC)c1OC (stereo unspecified) | -9%[12.7 µM] | 26% | · | 28µM* | ? | 14µM*
CCCCN(C)C1=Nc2cccc3cccc1c23 | 10µM* | 0% | · | ? | 24% | -1%
CC1=NN(c2ccccc2)C(=O)C1 | -59%[59 µM] | -11% | -11% | -15% | 25% | -32%
O=C(CSc1ncnc2sc3c(c12)CCCC3)NC1CCS(=O)(=O)C1 (stereo unspecified) | · | 6% | 5% | -23% | 14% | ·
COc1ccccc1NC(=O)CSc1nc2ccccc2c2nc(-c3ccccc3)nn12 | 6%[59 µM] | 1% | · | 32µM* | 28% | -2%
C[N+]1(C)CCC(OC(=O)CC(O)(c2ccccc2)C2CCCC2)C1 (stereo unspecified) | · | -1% | · | · | · | ·
Cc1ccc(Cl)cc1N1CCN(C(=O)Cn2cnc3sc(C)c(S(=O)(=O)N4CCC(C)CC4)c3c2=O)CC1 | -3%[59 µM] | -10% | · | -2% | 29% | 3%
CCC(=O)Nc1nnc(CCc2ccccc2)s1 | 16%[59 µM] | 0% | 22% | -5% | 29% | -2%
Cc1ccccc1NC(=S)Nc1cccc2cnccc12 | 1.8µM* | 5% | -19% | -22% | -18% | -13%
CN(C)S(=O)(=O)c1cccc(NC(=O)CNCC2CCCCC2)c1 | 14µM* | -8% | 0% | 22µM* | -28% | ?
CCOC(=O)CNC(=S)n1cnc(N)n1 | 6% | 1% | 2% | -8% | 25% | 79µM*
CC1=C(c2ccc(F)cc2)S(=O)(=O)N=C1N1CCC(C(=O)NCCc2cccc(C)c2)CC1 | -4%[59 µM] | -8% | · | -16% | 18% | -12%
SMILES | G9a inh | GLS inh | L3MBTL1 block | JMJD2A Tudor | HP1b chromo inh | BAZ2B block
COc1cc(OC)c2c(c1C(CCN1CCCC(C)C1)c1ccc(N(C)C)cc1)OC(=O)CC2c1ccc(N(C)C)cc1 (stereo unspecified) | · | · | · | 8.9µM* | ? | ·
O=C1CCCN1CCCNc1ncnc2c1[nH]c1ccc(Cl)cc12 | -44%[59 µM] | 3% | -5% | -1% | 25% | 13%
Cc1cccc(C)c1NC(=O)CSc1nccn1C | 9%[59 µM] | 6% | · | -3% | 26% | -19%
COc1ccc(S(=O)(=O)N(C(=O)c2ccncc2)c2ccc(OC(=O)c3ccncc3)cc2)cc1 | 35µM* | 0% | · | -25% | 1% | -5%
CCc1ccccc1-n1c(N)c(C(=O)OC)c2nc3ccccc3nc21 | -2%[59 µM] | 0% | · | 15% | 34% | -6%
CC(=O)n1c2ccccc2c2ccccc21 | 100%[59 µM] | -1% | 5% | 21% | 61% | 12%
Cc1[nH]c2c(Cl)cccc2c1CCNC(=O)C1CCCCC1C(=O)OCC(F)(F)F (stereo unspecified) | 71µM* | -3% | -6% | -26% | 2% | -33%
CC[N+](C)(CC)CCOC(=O)C(O)(c1ccccc1)C1CCCCC1 (stereo unspecified) | -11%[12.7 µM] | -1% | 4% | -6% | 41% | -15%
Cc1cc(-c2n[nH]c(=S)n2Cc2ccccc2)cs1 | 1.3µM* | 2% | -2% | 18µM* | -2% | -10%
Cc1nnc(SCc2cc(=O)oc3ccc4ccccc4c23)n1Cc1ccccc1 | 35µM* | 8% | -3% | -30% | 28% | -2%
CCc1nc(SCC(=O)NNC(=O)c2ccc(OC)cc2)c2ccccc2n1 | 11% | 8.9µM* | 7% | 50µM* | -12% | -21%
CC(C)(C)c1ccc(-c2nc(SCCCOc3ccccc3)n3[nH]c(=O)cc3n2)cc1 | 5%[59 µM] | -19% | · | 50µM* | -21% | 50µM*
